Holding throughout (assay): qHTS profiling for inhibitors of Plasmodium falciparum proliferation (AID 504749); also: nearly all actives have a fitted effect of over 60% in size
Conditions in all cases: P. falciparum in erythrocytes, SYBR Green DNA, 72 h; series mostly up to 28.7 µM
Background: In qHTS, concentration-response curves come from the screen itself.

Assay [1] deals with ATS95. The method in brief:
(§1)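 Infected RBCs, 0.3% parasitemia/2.5% Hct final; cpd 72 h, 37 C, 5% CO2; lysis buffer with saponin/triton/SYBR Green I, o/n RT dark; FI 485/535; norm. to artemisinin (0.29 uM) and DMSO.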

Assay [2] concerns C2A. The method in brief: as §1
Assay [3] has as its system CP185. The method in brief:
as §1

For assay [4], the system named is CP191. The method in brief: as §1
The test system of assay [5] is CP192. The method, boiled down:
as §1

The test system of assay [6] is CP194. The method in brief:
as §1

Assay [7] has as its system CP201. The method in brief: as §1
Assay [8] deals with CP203. The method, boiled down:
as §1

The subject of assay [9] is CP211. The method in brief:
as §1

In assay [10] the test system is CP215. The method in brief: as §1
In assay [11] the test system is CP217. The method in brief: as §1
The subject of assay [12] is CP237. The method, boiled down: as §1
For assay [13], the system named is CP238. The method in brief:
as §1

The test system of assay [14] is CP247. The method in brief: as §1
For assay [15], the system named is CP250. The method in brief: as §1
Assay [16] relates to CP252. The method, boiled down: as §1
Assay [17] deals with CP256. The method, boiled down:
as §1

The test system of assay [18] is CP260. The method, boiled down:
as §1

In assay [19] the test system is CP262. The method, boiled down: as §1
For assay [20], the system named is CP265. The method in brief: as §1

Inconclusive results are not listed. Calls of active or inactive are those of the source. Calls follow the shape of the dose curve; as a rule, active = well fitted inhibition curve with a large enough effect; inconclusive = small, poorly fitted or top-dose-only effect; inactive = flat fitted curve, though single readings scatter.
Potency is read from the fitted curve at half-maximal effect.

As for `CC(=O)Oc1cccc(C(=O)O)c1OC(C)=O`, the Potency result in assay [1], in assay [2], in assay [3], in assay [4], in assay [5] and in assay [6] was “inactive” throughout. In addition, the Potency result in assay [7], in assay [8], in assay [9], in assay [10], in assay [11] and in assay [12] was “inactive” each time. Besides, the Potency entry in [13], in assay [14], in assay [15], in assay [16], in assay [17] and in [18] was “inactive” each time. Besides, the Potency result in assay [19] and in assay [20] was “inactive” throughout.

On to `OCl`, for which the Potency entry in assay [1], in assay [2], in [3], in assay [4], in assay [5] and in assay [6] was “inactive” in each case. The Potency entry in assay [7], in assay [8], in assay [9], in assay [10], in assay [11] and in assay [12] was “inactive” throughout. Also, the Potency entry in assay [13], in assay [14], in assay [15], in [16], in assay [17] and in [18] was “inactive” in each case. Besides, the Potency entry in assay [19] and in assay [20] was “inactive” throughout.

With `Cc1cccc(C)c1NC(=O)C1CCCCN1C` (stereo not given), the Potency entry in assay [1], in [2], in assay [3], in [4], in assay [5] and in [6] was “inactive” each time. Besides, the Potency result in [7], in assay [8], in assay [9], in [10], in [11] and in [12] was “inactive” each time. The Potency result in assay [13], in assay [14], in assay [15], in assay [16], in [17] and in assay [18] was “inactive” in each case. For the same compound, the Potency entry in [19] and in assay [20] was “inactive” throughout.

As for `CCOc1ccc(NC(=S)Nc2ccc(OCC)cc2)cc1`, the Potency result in assay [1], in assay [2], in assay [3], in assay [4], in assay [5] and in [6] was “inactive” in each case. In addition, the Potency entry in assay [7], in [8], in assay [9], in [10], in [11] and in assay [12] was “inactive” throughout. Also, the Potency entry in assay [13], in assay [14], in assay [15], in [16], in assay [17] and in assay [18] was “inactive” each time. Further, the Potency result in assay [19] and in [20] was “inactive” throughout.

Regarding `CNC(=O)c1c(I)c(C(=O)NCC(=O)Nc2c(I)c(C(=O)O)c(I)c(C(=O)NCCO)c2I)c(I)c(N(C)C(C)=O)c1I`, the Potency result in assay [1], in [2], in assay [3], in assay [4], in assay [5] and in assay [6] was “inactive” in each case. For the same compound, the Potency result in assay [7], in [8], in assay [9], in [10], in [11] and in assay [12] was “inactive” throughout. Further, the Potency entry in assay [13], in [14], in [15], in [16], in assay [17] and in [18] was “inactive” each time. Besides, the Potency entry in [19] and in assay [20] was “inactive” in each case.

Consider `O=C(O)[C@H]1C(=CCO)O[C@H]2CC(=O)N12`, for which the Potency result in assay [1], in assay [2], in [3], in assay [4], in assay [5] and in assay [6] was “inactive” in each case. Besides, the Potency entry in [7], in [8], in [9], in assay [10], in [11] and in [12] was “inactive” each time. The Potency entry in assay [13], in assay [14], in [15], in [16], in [17] and in [18] was “inactive” throughout. Further, the Potency result in [19] and in [20] was “inactive” throughout.

As for `CCCCC(CC)COS(=O)(=O)O` (stereo not given), the Potency entry in assay [1], in [2], in assay [3], in [4], in [5] and in assay [6] was “inactive” each time. The Potency entry in [7], in assay [8], in [9], in [10], in [11] and in [12] was “inactive” each time. Further, the Potency result in [13], in assay [14], in assay [15], in [16], in assay [17] and in assay [18] was “inactive” throughout. Also, the Potency entry in assay [19] and in [20] was “inactive” throughout.

`ClC(Cl)Cl`: the Potency result in [1], in [2], in assay [3], in assay [4], in assay [5] and in [6] was “inactive” each time. For the same compound, the Potency result in assay [7], in assay [8], in assay [9], in [10], in assay [11] and in assay [12] was “inactive” throughout. Further, the Potency result in assay [13], in assay [14], in assay [15], in [16], in assay [17] and in [18] was “inactive” throughout. Further, the Potency entry in assay [19] and in assay [20] was “inactive” throughout.

`CC(/C=C/C=C(\C)C(=O)O[C@@H]1O[C@H](CO[C@@H]2O[C@H](CO)[C@@H](O)[C@H](O)[C@H]2O)[C@@H](O)[C@H](O)[C@H]1O)=C\C=C\C=C(C)\C=C\C=C(/C)C(=O)O[C@@H]1O[C@H](CO[C@@H]2O[C@H](CO)[C@@H](O)[C@H](O)[C@H]2O)[C@@H](O)[C@H](O)[C@H]1O`: the Potency entry in assay [1], in assay [2], in assay [3], in [4], in assay [5] and in assay [6] was “inactive” in each case. For the same compound, the Potency result in assay [7], in assay [8], in [9], in assay [10], in assay [11] and in assay [12] was “inactive” throughout. The Potency entry in [13], in assay [14], in assay [15], in assay [16], in assay [17] and in assay [18] was “inactive” each time. Moreover, the Potency entry in [19] and in assay [20] was “inactive” each time.

As for `C[C@H](CCC(=O)O)[C@H]1CC[C@H]2[C@@H]3CC[C@@H]4C[C@H](O)CC[C@]4(C)[C@H]3C[C@H](O)[C@]12C`, the Potency result in assay [1], in assay [2], in [3], in [4], in assay [5] and in [6] was “inactive” throughout. Besides, the Potency entry in assay [7], in [8], in assay [9], in [10], in [11] and in [12] was “inactive” each time. The Potency result in assay [13], in assay [14], in assay [15], in assay [16], in [17] and in [18] was “inactive” throughout. Moreover, the Potency entry in [19] and in [20] was “inactive” in each case.

As for `CO`, the Potency entry in assay [1], in assay [2], in [3], in [4], in assay [5] and in assay [6] was “inactive” in each case. Moreover, the Potency result in assay [7], in [8], in [9], in assay [10], in assay [11] and in assay [12] was “inactive” each time. Moreover, the Potency entry in assay [13], in assay [14], in assay [15], in assay [16], in [17] and in assay [18] was “inactive” in each case. Moreover, the Potency entry in assay [19] and in [20] was “inactive” in each case.

On to `O=C(O)/C=C/c1ccccc1`, for which the Potency entry in assay [1], in assay [2], in assay [3], in assay [4], in assay [5] and in [6] was “inactive” throughout. In addition, the Potency result in assay [7], in assay [8], in [9], in assay [10], in assay [11] and in [12] was “inactive” in each case. Moreover, the Potency result in assay [13], in assay [14], in [15], in assay [16], in [17] and in assay [18] was “inactive” throughout. The Potency entry in [19] and in assay [20] was “inactive” each time.

Take `CC1=CC(=C(c2ccc(N)cc2)c2ccc(N)cc2)C=CC1=N`: the Potency in assay [1] is 2.82 µM (active); in [2] it was 0.631 µM (active); in assay [3] it was 3.98 µM (active); in assay [4] it was 1.78 µM (active); in assay [5], 4.26 µM (active); in assay [6], 3.79 µM (active). For the same compound, the Potency is 5.36 µM (active) in assay [7]; 4.26 µM (active) in assay [8]; 4.26 µM (active) in [9]; 4.78 µM (active) in assay [10]; 3.55 µM (active) in [11]; 3.16 µM (active) in assay [12]. In addition, the Potency in assay [13] was 3.55 µM (active); in assay [14] it was 1.12 µM (active); in assay [15], 1 µM (active); in [16], 3.16 µM (active); in [17], 2.24 µM (active); in assay [18], 2.51 µM (active). Besides, the Potency is 4.78 µM (active) in [19] and 3.16 µM (active) in [20].

Turning to `CC(=O)Nc1ccc(OC(=O)c2ccccc2O)cc1`, the Potency entry in assay [1], in assay [2], in [3], in assay [4], in assay [5] and in [6] was “inactive” throughout. Further, the Potency result in assay [7], in assay [8], in assay [9], in assay [10], in assay [11] and in assay [12] was “inactive” in each case. Moreover, the Potency result in [13], in assay [14], in assay [15], in [16], in assay [17] and in [18] was “inactive” in each case. Moreover, the Potency result in [19] and in assay [20] was “inactive” each time.

Source of the values: PubChem BioAssay (NCATS).
